These results are taken from PubChem BioAssay (NCATS).

Each structure is given as a SMILES string. Values joined by “and” are separate entries in the source; they are usually repeats but may differ in a detail not shown here. Equal entries are not always repeated. Results filed as inconclusive are left out. Active and inactive are the calls of the source. Unless noted, the call rests on the fitted dose curve; in most records, active means well fitted curve in either direction with a large enough effect (not every such curve was filed as active); inconclusive means small, poorly fitted or top-dose-only effect, or another doubt; inactive means flat fitted curve, though single readings scatter.

A short description of experiment [1]: AP1 Signaling Pathway (AID 357). Further: on the % scale 0 is the no-effect control and ±100 the full control effect. The following applies: ME-180 AP-1-bla reporter, EGF-induced, beta-lactamase ratio, 5 h. Put shortly: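 Cells are seeded overnight, exposed to compound titrations and an EC50 level of EGF for 5 hours at 37 °C, then loaded with CCF4 dye for 2.5 hours. Beta-lactamase activity under the AP-1 element is read as a blue/green ratio.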

Experiment [2] can be described thus: NFAT Signaling Pathway (AID 444).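 Further: carbachol stimulus at about its EC50 of 1 µM final; on the % scale 0 is the no-effect control and ±100 the full control effect.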 The following applies: Jurkat NFAT-bla M1, carbachol, beta-lactamase ratio, 5 h. Put shortly:
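Read-out: CCF4 FRET ratio (460 nm/530 nm) after 1 h RT dye loading, used for %activity and AC50 from titration series. Cells: Jurkat NFAT-β-lactamase/M1 line, treated with compound plus 1 uM carbachol for 5 h, 37 °C.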

A short description of experiment [3]: Stat Signaling Pathway (AID 446).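 Further: ME-180 cervical cancer cells given 40 pM IL-6 alongside compound; SIE-controlled beta-lactamase reporter measured as 460/530 nm FRET emission ratio; on the % scale 0 is the no-effect control and ±100 the full control effect.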 The following applies: ME-180 (cervical carcinoma) SIE beta-lactamase reporter, IL-6 stimulated, 5 h. Put shortly:
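Emission at 460 and 530 nm (excitation 405 nm) reports SIE-controlled beta-lactamase in ME-180 cells. Cells received compound with 40 pM IL-6 for 5 hrs at 37 C; data scaled between 300 pM IL-6 and 125 nM JAK-inhibitor controls.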

The target of experiment [4] is Glucocorticoid receptor (Homo sapiens) (UniProt P04150). The experiment can be described thus: GR-GFP Redistribution (AID 450;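 active means compounds whose dose series gives a full or clear partial fitted curve of increased nuclear translocation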; further: potency means the concentration at half of the fitted maximal effect). Particulars: U2OS GR-GFP nuclear translocation, laser cytometry, 2 h.
Sequence of Glucocorticoid receptor (Homo sapiens) (P04150 whole entry, looked up, the tested form may be a part): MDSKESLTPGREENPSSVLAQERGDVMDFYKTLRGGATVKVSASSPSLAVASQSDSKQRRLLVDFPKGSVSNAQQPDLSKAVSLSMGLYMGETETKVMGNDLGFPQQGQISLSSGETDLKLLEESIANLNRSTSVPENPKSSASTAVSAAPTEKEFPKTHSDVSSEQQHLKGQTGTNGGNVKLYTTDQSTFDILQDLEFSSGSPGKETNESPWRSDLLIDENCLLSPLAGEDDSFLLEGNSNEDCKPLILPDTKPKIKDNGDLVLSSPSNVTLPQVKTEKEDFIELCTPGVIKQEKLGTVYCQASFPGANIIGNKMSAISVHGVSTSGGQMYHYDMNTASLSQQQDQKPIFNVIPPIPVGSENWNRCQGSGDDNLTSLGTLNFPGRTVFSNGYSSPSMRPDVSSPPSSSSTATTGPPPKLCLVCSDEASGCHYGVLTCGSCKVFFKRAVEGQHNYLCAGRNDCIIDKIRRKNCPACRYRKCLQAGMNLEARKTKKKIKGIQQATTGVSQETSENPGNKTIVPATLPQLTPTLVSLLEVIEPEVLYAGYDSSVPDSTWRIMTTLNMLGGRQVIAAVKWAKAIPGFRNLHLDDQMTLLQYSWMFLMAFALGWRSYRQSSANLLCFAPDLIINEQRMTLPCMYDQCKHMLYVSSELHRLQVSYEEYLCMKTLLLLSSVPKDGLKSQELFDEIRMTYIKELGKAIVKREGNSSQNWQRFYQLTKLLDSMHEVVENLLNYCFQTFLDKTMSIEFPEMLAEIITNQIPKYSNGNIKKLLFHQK
Experiment [5] shares this target. The experiment can be described thus: GR-EFC Redistribution (AID 451; calls by dose curve; further: potency means the concentration at half of the fitted maximal effect). The following applies: CHO-K1 GR-EFC translocation, beta-gal luminescence, 2 h. Put shortly: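 Translocation of GR-ED fusion to nuclear EA restores b-gal, read by luminescence after 1 h room-temperature detection. Engineered CHO-K1 biosensor cells, 1,000/well, exposed 2 h at 37 C to titrations up to 46 uM final.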

The target in experiment [6] is Mitogen-activated protein kinase 10 (Mus musculus) (UniProt Q61831). Put plainly: JNK3 AlphaScreen Assay (AID 530).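 Further: kinase came from lysate of stimulated human HepG2 cells; signal reports phosphorylation of biotinylated GST-cJun 1-79 at Ser73 with 10 µM ATP; on the % scale 0 is the no-effect control and ±100 the full control effect.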 Put shortly:
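Kinase buffer: 20 mM Tris-HCl pH 7.6, 10 mM MgCl2, 1 mM DTT, 0.1 mM Na3VO4, 0.01% Tween-20; ATP 10 uM. Substrate biotin-GST-cJun(1-79), enzyme from activated HepG2 lysates. Detection by Ser73 phospho-antibody AlphaScreen.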

Experiment [7] deals with 3',5'-cyclic-AMP phosphodiesterase 4B (Homo sapiens) (UniProt Q07343). The experiment can be described thus: qHTS Assay for Inhibitors of PDE-IV (AID 607; active means well fitted activation curve with a large enough effect in the main read-out, with a control signal flat, not every such curve was filed as active; further: % of control where 0% means no effect). Put shortly:
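The readout is membrane depolarisation from a cAMP-sensing CNG channel, detected with a potential dye at ex 535/em 590. Cells were HEK293-derived (endogenous PDE-IV) at 1000 cells/well, titrated up to 22.9 uM final.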
On the technique in general: In qHTS, concentration-response curves come from the screen itself.

The nature of experiment [8]: qHTS Assay for Lipid Storage Modulators (AID 1519; calls by dose curve). The following applies: Drosophila S3 cells, BODIPY lipid droplet/cell ratio, laser cytometry, cells loaded with oleic acid. Put shortly:
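Cells seeded at 5,000 per well were treated with compounds over a concentration series and loaded with oleic acid (400 uM, as added). Lipid droplet fluorescence (488 nm excitation, 500-530 nm channel) was read by laser-scanning cytometry and normalized to 20 uM Triacsin C.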

Experiment [9] has as its target Dual specificity protein kinase CLK4 (Homo sapiens) (UniProt Q9HAZ1). Put plainly: qHTS Assay for Inhibitors of CDC-like Kinase 4 (ADP-FP Assay) (AID 1795; active means well fitted curve in the direction sought with a large enough effect; an effect the other way counts as inactive or inconclusive; further: nearly all actives have a fitted effect of over 60% in size; further: potency means the concentration at half of the fitted maximal effect). Put shortly: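 Inhibition of ADP formation by 6.25 nM Clk4 is measured using 1 uM ATP and 100 uM RS repeat peptide over one hour. Produced ADP displaces a fluorescent tracer from antibody, lowering polarization.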

Experiment [10] deals with Ubiquitin carboxyl-terminal hydrolase 1 (Homo sapiens) (UniProt O94782). Put plainly: Inhibitors of USP1/UAF1: Pilot qHTS (AID 504865; active means well fitted curve in the direction sought with a large enough effect; an effect the other way counts as inactive or inconclusive;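 further: rhodamine fluorescence freed from ubiquitin-rhodamine substrate followed over time; top concentration of the series differs between compounds; on the % scale 0 is the no-effect control and ±100 the full control effect; nearly all actives have a fitted effect of over 35% in size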). Put shortly:
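Kinetic fluorescence assay: 1nM USP1/UAF1, 15 min compound preincubation, then 150nM Ub-Rho; 480/540 nm.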

Experiment [11] deals with Lysosomal acid glucosylceramidase (Homo sapiens) (UniProt P04062). Put plainly: Glucocerebrosidase-p2 (AID 348; in the data active means potency below about 10 µM; further: potency means the concentration at half of the fitted maximal effect). Particulars: purified GBA, blue fluorogenic substrate, 40 min. Put shortly: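 Normal human glucocerebrosidase (0.2 nM) with blue fluorogenic substrate (80 uM final) in citrate/phosphate pH 5.9 with 10mM sodium taurocholate, 0.01% tween-20; 40 min RT, NaOH/glycine stop; fluorescence Ex 365/Em 440; AC50 from a titration from 0.6 nM upwards.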
Sequence of Lysosomal acid glucosylceramidase (Homo sapiens) (P04062 whole entry, looked up): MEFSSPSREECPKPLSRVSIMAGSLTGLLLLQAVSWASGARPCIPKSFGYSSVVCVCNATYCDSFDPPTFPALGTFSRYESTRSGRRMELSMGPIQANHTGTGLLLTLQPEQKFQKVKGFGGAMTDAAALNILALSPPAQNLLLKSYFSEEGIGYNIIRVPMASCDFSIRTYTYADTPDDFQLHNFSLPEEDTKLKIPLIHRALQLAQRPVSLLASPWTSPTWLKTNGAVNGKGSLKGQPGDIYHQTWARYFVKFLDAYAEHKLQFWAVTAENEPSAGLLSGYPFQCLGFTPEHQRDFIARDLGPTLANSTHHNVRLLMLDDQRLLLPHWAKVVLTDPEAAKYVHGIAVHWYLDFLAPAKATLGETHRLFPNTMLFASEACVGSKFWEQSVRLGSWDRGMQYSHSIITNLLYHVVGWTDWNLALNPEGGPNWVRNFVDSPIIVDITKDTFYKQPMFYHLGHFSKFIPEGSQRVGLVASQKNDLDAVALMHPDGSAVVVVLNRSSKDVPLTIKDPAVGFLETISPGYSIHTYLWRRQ

Experiment [12] addresses Cytochrome P450 1A2 (Homo sapiens) (UniProt P05177). The experiment can be described thus: p450-cyp1a2 (AID 410; calls by dose curve; further: potency means the concentration at half of the fitted maximal effect;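 on activity change, negative = inhibition: -100% = full effect of reference inhibitor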). Put shortly:
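20nM CYP1A2, 100uM Luciferin-ME (=Km), 100mM KPO4; cpd 10 min RT; +NADPH regen, 60 min RT; stop/detect 20 min; luminescence. Normalized to furafylline 57 uM = full inhibition.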

Experiment [13] deals with Cytochrome P450 3A4 (Homo sapiens) (UniProt P08684). Put plainly: qHTS Assay for Inhibitors and Substrates of Cytochrome P450 3A4 (AID 884; active means well fitted curve in the direction sought with a large enough effect; an effect the other way counts as inactive or inconclusive; further: on the % scale 0 is the no-effect control and ±100 the full control effect; nearly all actives have a fitted effect of over 50% in size). Put shortly: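 Luminescent readout of luciferin produced by CYP3A4 (20 nM) dealkylation of Luciferin-PPXE, 25 uM (its KM). NADPH-driven reaction ran 60 min at RT after 10 min compound preincubation; data scaled to 57 uM ketoconazole as 100% inhibition.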
Sequence of Cytochrome P450 3A4 (Homo sapiens) (P08684 whole entry, looked up): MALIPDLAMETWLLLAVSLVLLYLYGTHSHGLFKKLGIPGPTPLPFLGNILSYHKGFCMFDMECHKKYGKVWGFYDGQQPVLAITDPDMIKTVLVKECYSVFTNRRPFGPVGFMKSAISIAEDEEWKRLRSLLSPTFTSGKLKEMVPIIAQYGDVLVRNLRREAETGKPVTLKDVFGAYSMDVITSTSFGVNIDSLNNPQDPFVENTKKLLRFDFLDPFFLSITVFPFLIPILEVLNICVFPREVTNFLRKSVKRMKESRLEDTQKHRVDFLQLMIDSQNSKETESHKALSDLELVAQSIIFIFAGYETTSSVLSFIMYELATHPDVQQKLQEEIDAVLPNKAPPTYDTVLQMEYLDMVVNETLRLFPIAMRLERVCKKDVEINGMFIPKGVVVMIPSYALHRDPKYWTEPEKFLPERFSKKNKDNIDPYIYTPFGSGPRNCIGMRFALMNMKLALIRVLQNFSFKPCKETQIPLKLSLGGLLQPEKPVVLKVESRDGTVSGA

The target is the same in experiment [14]. Put plainly: qHTS Assay for Activators of Cytochrome P450 3A4 (AID 885; active means well fitted curve in the direction sought with a large enough effect; an effect the other way counts as inactive or inconclusive; further: potency means the concentration at half of the fitted maximal effect; nearly all actives have a fitted effect of over 65% in size). Put shortly:
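Activators are scored by enhanced luminescence from CYP3A4 conversion of luciferin-PPXE (25uM, equal to KM) to luciferin, after 60 min at RT with an NADPH-regenerating system.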

Experiment [15] deals with Dual specificity protein kinase CLK4 (Homo sapiens) (UniProt Q9HAZ1). Put plainly: qHTS Assay for Inhibitors of CDC-like Kinase 4 (ADP-Glo Assay) (AID 1771; active means well fitted curve in the direction sought with a large enough effect; an effect the other way counts as inactive or inconclusive; further: nearly all actives have a fitted effect of over 70% in size; further: potency means the concentration at half of the fitted maximal effect). Put shortly: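 25 nM Clk4, 100 uM RS peptide, 1 uM ATP (final); 2 mM MgCl2, 0.5 mM EGTA, 2.5 mM DTT, 0.01% Triton X-100; 1 hr RT. ADP-Glo readout: ATP depletion 45 min, conversion/luciferase 30 min, luminescence.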
Sequence of Dual specificity protein kinase CLK4 (Homo sapiens) (Q9HAZ1 whole entry, looked up): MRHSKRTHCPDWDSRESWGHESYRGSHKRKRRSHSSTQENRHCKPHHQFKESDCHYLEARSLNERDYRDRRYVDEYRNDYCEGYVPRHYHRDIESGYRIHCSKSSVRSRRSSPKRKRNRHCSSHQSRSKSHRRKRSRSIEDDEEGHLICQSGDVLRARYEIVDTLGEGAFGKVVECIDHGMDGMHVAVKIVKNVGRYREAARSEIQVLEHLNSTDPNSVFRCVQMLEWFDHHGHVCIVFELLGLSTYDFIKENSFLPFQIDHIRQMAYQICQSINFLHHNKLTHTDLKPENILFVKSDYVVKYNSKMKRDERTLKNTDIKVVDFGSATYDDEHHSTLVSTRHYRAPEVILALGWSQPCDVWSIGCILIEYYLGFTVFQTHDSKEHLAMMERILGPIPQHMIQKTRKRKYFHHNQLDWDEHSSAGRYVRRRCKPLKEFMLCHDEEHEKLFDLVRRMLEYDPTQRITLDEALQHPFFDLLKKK

For experiment [16] the target is unchanged. Put plainly: qHTS Assay for Inhibitors of CDC-like Kinase 4 (Kinase-Glo Assay) (AID 1770; active means well fitted curve in the direction sought with a large enough effect; an effect the other way counts as inactive or inconclusive; further: potency means the concentration at half of the fitted maximal effect; nearly all actives have a fitted effect of over 65% in size). Put shortly:
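Inhibition was judged from remaining ATP, measured by Ultra-Glo luciferase bioluminescence after Clk4 (25 nM) had acted on RS peptide at 1 uM ATP for 4.5 hours, room temperature.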

Setting [17] is: at 7.69 µM (top of the series) unless noted.
[18] abbreviates: measured here: cell count channel max response.
[19] abbreviates: measured here: lipid channel max response.

Sequence of 3',5'-cyclic-AMP phosphodiesterase 4B (Homo sapiens) (Q07343 whole entry, looked up): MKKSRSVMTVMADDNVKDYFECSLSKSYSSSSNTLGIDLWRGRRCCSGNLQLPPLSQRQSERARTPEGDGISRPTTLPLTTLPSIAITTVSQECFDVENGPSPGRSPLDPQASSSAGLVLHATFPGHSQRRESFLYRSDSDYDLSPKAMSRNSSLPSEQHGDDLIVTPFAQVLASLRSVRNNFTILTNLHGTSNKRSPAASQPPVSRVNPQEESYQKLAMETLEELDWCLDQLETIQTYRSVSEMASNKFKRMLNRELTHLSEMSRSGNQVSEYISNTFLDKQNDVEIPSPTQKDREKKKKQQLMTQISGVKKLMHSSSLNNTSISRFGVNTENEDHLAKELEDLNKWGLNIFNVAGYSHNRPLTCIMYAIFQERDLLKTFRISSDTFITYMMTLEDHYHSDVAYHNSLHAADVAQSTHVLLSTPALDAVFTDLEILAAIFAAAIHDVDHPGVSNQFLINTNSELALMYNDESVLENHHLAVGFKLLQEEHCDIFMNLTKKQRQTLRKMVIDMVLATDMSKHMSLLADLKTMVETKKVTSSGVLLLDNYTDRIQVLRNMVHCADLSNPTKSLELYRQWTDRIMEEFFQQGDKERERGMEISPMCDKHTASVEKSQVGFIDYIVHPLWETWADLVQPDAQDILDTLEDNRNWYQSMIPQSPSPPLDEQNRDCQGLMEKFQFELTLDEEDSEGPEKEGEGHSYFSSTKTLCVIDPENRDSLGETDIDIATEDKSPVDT
Sequence of Ubiquitin carboxyl-terminal hydrolase 1 (Homo sapiens) (O94782 whole entry, looked up): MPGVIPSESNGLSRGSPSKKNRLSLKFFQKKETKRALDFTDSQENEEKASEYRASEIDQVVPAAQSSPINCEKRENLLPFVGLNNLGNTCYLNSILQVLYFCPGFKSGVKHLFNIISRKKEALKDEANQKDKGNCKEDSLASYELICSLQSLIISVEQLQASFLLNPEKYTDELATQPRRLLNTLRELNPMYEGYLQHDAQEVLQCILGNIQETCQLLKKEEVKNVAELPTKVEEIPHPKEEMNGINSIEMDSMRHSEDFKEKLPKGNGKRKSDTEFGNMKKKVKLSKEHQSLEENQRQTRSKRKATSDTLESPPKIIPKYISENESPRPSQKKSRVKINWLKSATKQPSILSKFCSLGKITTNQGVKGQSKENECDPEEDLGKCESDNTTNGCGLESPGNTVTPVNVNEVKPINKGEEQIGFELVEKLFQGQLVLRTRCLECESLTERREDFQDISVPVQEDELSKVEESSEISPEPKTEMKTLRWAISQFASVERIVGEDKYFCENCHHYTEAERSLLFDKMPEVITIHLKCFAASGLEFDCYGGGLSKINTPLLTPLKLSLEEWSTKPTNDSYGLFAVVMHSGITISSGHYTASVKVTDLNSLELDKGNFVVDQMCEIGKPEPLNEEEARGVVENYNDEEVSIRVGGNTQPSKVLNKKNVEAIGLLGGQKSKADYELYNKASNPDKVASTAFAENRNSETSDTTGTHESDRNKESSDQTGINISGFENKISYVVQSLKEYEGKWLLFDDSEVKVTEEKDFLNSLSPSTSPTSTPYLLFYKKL
Sequence of Cytochrome P450 1A2 (Homo sapiens) (P05177 whole entry, looked up): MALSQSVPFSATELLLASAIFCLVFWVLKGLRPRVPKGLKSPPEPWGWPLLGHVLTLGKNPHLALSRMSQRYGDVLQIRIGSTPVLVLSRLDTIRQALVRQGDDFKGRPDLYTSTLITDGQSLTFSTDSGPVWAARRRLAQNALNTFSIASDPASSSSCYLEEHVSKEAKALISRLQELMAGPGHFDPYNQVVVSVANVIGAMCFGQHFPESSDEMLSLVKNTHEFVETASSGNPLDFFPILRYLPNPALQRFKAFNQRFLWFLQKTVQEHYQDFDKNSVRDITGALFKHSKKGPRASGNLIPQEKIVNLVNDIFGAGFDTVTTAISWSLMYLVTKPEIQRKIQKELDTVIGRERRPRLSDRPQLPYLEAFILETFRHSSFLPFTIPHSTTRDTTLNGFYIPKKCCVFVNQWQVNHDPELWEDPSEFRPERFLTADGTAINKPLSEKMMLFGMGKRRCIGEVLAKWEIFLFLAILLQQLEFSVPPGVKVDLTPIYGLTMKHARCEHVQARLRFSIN

On to `CN(C)c1ncc2ncc(=O)n(C[C@H]3CCCO3)c2n1`, for which the activity change, negative = inhibition was -16.4% (inactive) in experiment [1] (setting [17]), -6.33% (inactive) in experiment [2] (setting [17]) and 5.33% (inactive) in experiment [8] (at 57.5 µM (top of the series)). In addition, the activity, negative = inhibition in experiment [3] (setting [17]) is -10.5% (inactive). Also, the Potency is > 9.22 µM (inactive) in [4] and > 46 µM (inactive) in experiment [5]. In addition, the compound was called inactive in experiment [6]. Moreover, the Potency entry in experiment [7], in experiment [9] and in experiment [10] was “inactive” throughout. Also, the results for the max response in [8] (setting [18]) and in [8] (setting [19]) were -7.9% and -4.59%, respectively.

On to `Cn1cccc1C(=O)N1CCC2(CC1)CCN(c1ccccc1)CC2`, for which the Potency in experiment [11] was > 11.4 µM (inactive); in experiment [12], 12.6 µM (active); in experiment [5], > 46 µM (inactive); in [14], 15.8 µM (active). For the same compound, the activity change, negative = inhibition in experiment [1] (setting [17]) was -11.3% (inactive); in experiment [2] (setting [17]) it was 20.8% (inactive); in experiment [8] (at 57.5 µM (top of the series)) it was 5.03% (inactive). For the same compound, the activity, negative = inhibition in [3] (setting [17]) was -1.51% (inactive). Besides, the Potency entry in [7] and in experiment [13] was “inactive” in each case. Also, the max response in experiment [8] (setting [18]) is 9.38%; in [8] (setting [19]), 16.6%.

Regarding `Cc1nc2cnc(Nc3ccccc3)nc2n(C2CC2)c1=O`, the Potency in experiment [11] is > 11.4 µM (inactive); in experiment [12] it was 1 µM (active); in experiment [4], > 9.22 µM (inactive); in experiment [5], > 46 µM (inactive); in [15], 6.31 µM (active). Also, the activity change, negative = inhibition was -25.6% (inactive) in experiment [1] (setting [17]) and -15.4% (inactive) in experiment [8] (at 57.5 µM (top of the series)). In addition, in experiment [3] (setting [17]), the activity, negative = inhibition was -10.8% (inactive). For the same compound, the result in [6] was inactive. Further, the Potency entry in experiment [7] and in experiment [10] was “inactive” in each case. The max response is -13.6% in [8] (setting [18]) and -28.8% in [8] (setting [19]).

On to `CCCNC[C@H](O)COc1ccccc1C(=O)CCc1ccccc1`, for which the activity change, negative = inhibition in [1] (at 17.2 µM (top of the series)) is 6.84% (inactive); in [1] (at 38 µM (top of the series)), 18.1% (inactive) and 7.01% (inactive); in [2] (at 17.2 µM (top of the series)), 3.46% (inactive); in experiment [2] (at 38 µM (top of the series)), 1.4% (inactive) and 9.3% (inactive); in [8] (at 25.7 µM (top of the series)), -1.16% (inactive); in experiment [8] (at 57.5 µM (top of the series)) it was -2.08% (inactive). In addition, the activity, negative = inhibition is -4.64% (inactive) in [3] (at 17.2 µM (top of the series)); -19.1% (inactive) and -13.3% (inactive) in [3] (at 38 µM (top of the series)). For the same compound, in [6], the compound was classed as inactive. Besides, in experiment [7], the Potency result is “inactive”. Also, the max response in experiment [8] (setting [18]) was -11.4% and -51.8%; in experiment [8] (setting [19]), -13.7% and -51.9%.

Consider `COCC(=O)N1CCC2(CC1)CCN(C(=O)Nc1cccc(F)c1)CC2`, for which the Potency in experiment [11] was > 11.4 µM (inactive); in experiment [5], > 46 µM (inactive). Moreover, the values for the activity change, negative = inhibition in experiment [1] (setting [17]), in [2] (setting [17]) and in [8] (at 57.5 µM (top of the series)) were 5.9% (inactive), 3.94% (inactive) and 0.649% (inactive), respectively. Moreover, the Potency result in [12] and in experiment [7] was “inactive” throughout. Besides, the activity, negative = inhibition in [3] (setting [17]) was -5.26% (inactive). Moreover, the compound was classed as inactive in experiment [6]. For the same compound, the max response is 10.1% in [8] (setting [18]) and 10.7% in [8] (setting [19]).

Regarding `COc1cccc(Cn2c(=O)c(-c3ccc(F)cc3)nc3cnc(OC)nc32)c1`, the figures for the Potency in experiment [11] and in experiment [5] were > 11.4 µM (inactive) and > 46 µM (inactive), respectively. The activity change, negative = inhibition in [1] (setting [17]) is -1.52% (inactive); in experiment [2] (setting [17]), -0.296% (inactive); in experiment [8] (at 57.5 µM (top of the series)) it was 7.13% (inactive). Besides, in experiment [3] (setting [17]), the activity, negative = inhibition is 6.3% (inactive). Moreover, in [6], the compound was called inactive. Also, the Potency result in experiment [7], in [15], in experiment [9] and in experiment [10] was “inactive” each time. Moreover, the max response in [8] (setting [18]) amounted to 25.9%; in experiment [8] (setting [19]), 31.8%.

With `Cc1cnc(CNc2ncnc3ccc(-c4c(C)noc4C)cc23)cn1`, the Potency is > 11.4 µM (inactive) in experiment [11]; > 46 µM (inactive) in [4]; > 46 µM (inactive) in [5]; 2.51 µM (active) in experiment [16]; 2.82 µM (active) in [15]; 3.55 µM (active) in experiment [9]. For the same compound, the activity change, negative = inhibition in [1] (setting [17]) is 12.8% (inactive); in experiment [8] (at 57.5 µM (top of the series)) it was 0.208% (inactive). Further, the Potency entry in experiment [7] and in [10] was “inactive” in each case. Besides, the max response amounted to 8.76% in experiment [8] (setting [18]) and 7.19% in [8] (setting [19]).
